HP1b chromo inh = HTS for Inhibitors of HP1-beta Chromodomain Interactions with Methylated Histone Tails. AlphaScreen HP1-beta / biotin-H3K9me3 peptide binding. Chromobox protein homolog 1 (Homo sapiens), P83916. actives 0.56% (n = 390,000). Potency, µM (doses to about 114 µM), inactives show at the highest dose activity change, negative = inhibition, usual class: inhibitors. AID 540317, 2011; note: nearly all actives have a fitted effect of over 70% in size
Target sequence (P83916 whole entry, looked up): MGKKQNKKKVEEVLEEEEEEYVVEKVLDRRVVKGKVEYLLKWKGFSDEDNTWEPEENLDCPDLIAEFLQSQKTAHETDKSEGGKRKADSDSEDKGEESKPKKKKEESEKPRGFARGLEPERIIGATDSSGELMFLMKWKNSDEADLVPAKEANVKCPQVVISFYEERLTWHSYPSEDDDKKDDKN
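Compound inhibition of the preformed complex between 50 nM HP1-beta and 50 nM biotinylated H3K9me3 peptide was read by AlphaScreen. Buffer was PBS pH 7.4 with 0.01% Tween-20. Incubations ran 30 min at room temperature, with 10 ug/mL donor/acceptor beads.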
BAZ2B block = qHTS Assay for Inhibitors of BAZ2B | AlphaScreen BAZ2B-H3K14Ac peptide displacement | AID 504333, 2011 | Potency, µM (top dose mostly 114 µM), without a hit: top-dose activity change, negative = inhibition, usual class: inhibitors | Bromodomain adjacent to zinc finger domain protein 2B (Homo sapiens), Q9UIF8 | actives 4.4% (n = 360,000); note: % is set by controls: 0 for no effect and ±100 for the full control effect; nearly all actives have a fitted effect of over 60% in size
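Protein-peptide AlphaScreen: BAZ2B 50 nM, b-H3K14Ac 50 nM, 1x PBS pH 7.4 + 0.01% Tween-20. Preincubation 30 min RT; cpd 30 min RT (top 110 uM); beads 20 min RT, light-protected.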
ALOX12 inh = Primary qHTS assay for inhibitors of human arachidonate 12S-lipoxygenase (ALOX12): Round 2. Polyunsaturated fatty acid lipoxygenase ALOX12 (Homo sapiens), P18054. purified 12hLO, xylenol orange hydroperoxide absorbance. Potency, µM (top dose mostly 108 µM), for the others: at the top dose activity change, negative = inhibition, hits mostly inhibitors. actives 1.1% (n = 580,000). AID 1671190, 2021; note: % is set by controls: 0 for no effect and ±100 for the full control effect
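Purified human 12hLO (150 nM final) in 25 mM Hepes, 0.01% Triton X-100, pH 7.0 was preincubated 15 min at room temperature with compound. Then 40 uM arachidonic acid was added, 30 min. Hydroperoxide was read by Fe-XO absorbance ratio 573/405 nm.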
G9a block = qHTS Assay for Inhibitors of Histone Lysine Methyltransferase G9a | Histone-lysine N-methyltransferase EHMT2 (Homo sapiens), Q96KQ7 | G9a H3K9 monomethylation, AlphaScreen, 2 h | Potency, µM (highest dose often 102 µM), for the others: top-dose activity, negative = inhibition, actives largely listed as inhibitors | actives 8.8% (n = 350,000) | AID 504332, 2011; note: % is set by controls: 0 for no effect and ±100 for the full control effect; nearly all actives have a fitted effect of over 75% in size
Target sequence (Q96KQ7 913-1193 limits assumed): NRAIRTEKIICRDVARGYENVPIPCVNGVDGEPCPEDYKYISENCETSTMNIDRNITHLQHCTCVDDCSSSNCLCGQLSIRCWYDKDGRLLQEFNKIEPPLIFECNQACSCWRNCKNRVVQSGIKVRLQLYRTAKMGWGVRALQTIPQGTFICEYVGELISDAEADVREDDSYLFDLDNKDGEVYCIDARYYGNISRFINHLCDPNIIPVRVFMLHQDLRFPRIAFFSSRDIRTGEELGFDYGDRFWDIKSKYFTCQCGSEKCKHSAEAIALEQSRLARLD
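G9a (20 nM) preincubated 15 min RT with compounds, then 500 nM biotinylated H3K9 peptide and 20 uM SAM added; 2 h RT reaction. Monomethyl-H3K9 product detected by AlphaScreen with anti-H3K9me1 antibody, streptavidin donor and anti-rabbit IgG acceptor beads.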
PLK1 PBD block = qHTS for Inhibitors of PLK1-PDB (polo-like kinase 1 - polo-box domain): Primary Screen; Serine/threonine-protein kinase PLK1 (Homo sapiens), P53350; Plk1 PBD binding of FITC phosphopeptide, fluorescence polarization; Potency, µM, without a hit: max response, negative = inhibition, usual class: inhibitors; actives 2.8% (n = 360,000); AID 720504, 2013; note: series mostly up to about 57 µM; % is set by controls: 0 for no effect and ±100 for the full control effect; nearly all actives have a fitted effect of over 65% in size
JMJD2A Tudor = qHTS Assay for Inhibitors of JMJD2A-Tudor Domain; AID 504339, 2011; AlphaScreen JMJD2A-Tudor / H3K4me3 peptide binding; actives 4.4% (n = 390,000); Lysine-specific demethylase 4A (Homo sapiens), O75164; Potency, µM (doses to about 114 µM), for inactives: top-dose activity change, negative = inhibition, usual class: inhibitors; note: % is set by controls: 0 for no effect and ±100 for the full control effect; nearly all actives have a fitted effect of over 50% in size
* hit, by the source's call; ! = a repeat was not active; [ ] = remark or other dose. Shown are actives, neighbours in structure and some others; about 9% of the full set was active somewhere. Calls come from the whole dose curve; as a rule, active = well fitted curve in the direction sought with a large enough effect; inconclusive = small, poorly fitted or top-dose-only effect, or another doubt; inactive = no such curve, though single readings can be large; an effect the other way counts as inactive or inconclusive. Potency is the fitted concentration of half-maximal effect.

CC(C)n1c(C(O)c2ccc3c(c2)OCO3)nc2ccccc21 (stereo not drawn) was read as HP1b chromo inh 8.6%, BAZ2B block -31.8%, ALOX12 inh 13.4%, G9a block 70.8µM*, PLK1 PBD block -4.5% and JMJD2A Tudor -30.1%.
For CCOCCCNC(=O)CNC(=S)N(Cc1ccc(C)cc1)Cc1ccco1 the results were HP1b chromo inh -13.3%, BAZ2B block -38.4%, ALOX12 inh 20.1%, G9a block 10µM*, PLK1 PBD block -21.2% and JMJD2A Tudor -23.2%.
COc1ccc(CCNC(=O)CNS(=O)(=O)c2ccc(N(C)C)c([N+](=O)[O-])c2)cc1OC was read as HP1b chromo inh 33.7%, BAZ2B block -22.2%, ALOX12 inh -9.7%, G9a block inconclusive, PLK1 PBD block -27.7% and JMJD2A Tudor -15.7%.
`COC(=O)c1cc(C#N)c(N(C)Cc2ccccc2)nc1C` gave HP1b chromo inh 225.9%, BAZ2B block 95.1%, ALOX12 inh 3.2%, G9a block 6.3%[12.7 µM], PLK1 PBD block -5.7% and JMJD2A Tudor 127.6%.
`O=c1cc(CO)oc(C(Nc2ccccn2)c2cccc(F)c2)c1O` (stereo not drawn) gave HP1b chromo inh inconclusive, BAZ2B block -29.9%, ALOX12 inh -15.5%, G9a block 1.26µM*, PLK1 PBD block 23.8µM* and JMJD2A Tudor 20µM*.
For COc1ccc(/C=C/C(=O)NCc2cccnc2)cc1 the results were HP1b chromo inh 37.9%, BAZ2B block 3.2%, ALOX12 inh -4.5%, G9a block -3.8%, PLK1 PBD block 0.1% and JMJD2A Tudor 3.3%.
`O=C(O)c1ccc2c(c1)C(=O)N([C@H](Cc1ccc(O)c(O)c1)C(=O)O)C2=O` gave BAZ2B block inconclusive, G9a block 2µM* and JMJD2A Tudor 89.1µM*.
`COc1ccc(N=C2SCC(=O)N2Cc2ccccc2)cc1` gave HP1b chromo inh 68.7%, BAZ2B block 9.4%, ALOX12 inh -5.6%, G9a block 44.2%[59 µM], PLK1 PBD block -16.0% and JMJD2A Tudor 40.7%.
CC(=O)NC(=S)Nc1ccc(NC(=S)NC(=O)/C=C/c2ccco2)cc1 was read as HP1b chromo inh 10.8%, BAZ2B block inconclusive, ALOX12 inh 8.9%, G9a block 39.8µM*, PLK1 PBD block -0.2% and JMJD2A Tudor inconclusive.
O=C(c1cncc(N2CCC3(CCCNC3=O)C2)n1)N1CCOCC1 (stereo not drawn) was read as ALOX12 inh 44.8%.
`Cc1noc(C)c1NC(=O)Nc1ccc2c(c1)C(=O)N([C@H](C)CO)C[C@H](C)[C@H](CN(C)C(=O)NC1CCCCC1)OCCCC[C@@H](C)O2` gave ALOX12 inh inconclusive and PLK1 PBD block -18.8%.
O=C(O)CCc1ccc(S(=O)(=O)Nc2ccc(OCc3ccccc3)cc2)cc1 was read as HP1b chromo inh 10.4%, BAZ2B block -14.1%, ALOX12 inh 0.0%, G9a block 44.7µM*, PLK1 PBD block -11.4% and JMJD2A Tudor -24.3%.
Cc1ccc(-c2cc(C(=O)N3CCCC(C(F)(F)F)C3)c3ccccc3n2)o1 (stereo not drawn) was read as HP1b chromo inh 29.8%, BAZ2B block -2.9%, ALOX12 inh 7.94µM*!, G9a block 71.5%[2.33 µM], PLK1 PBD block -12.2% and JMJD2A Tudor -9.5%.
`CCOc1ccc(C(=O)CN2CCN(S(=O)(=O)c3ccc(Cl)cc3)CC2)cc1` gave HP1b chromo inh 65.4%, BAZ2B block -6.5%, ALOX12 inh inconclusive, G9a block 35.5µM*, PLK1 PBD block -11.1% and JMJD2A Tudor -9.3%.
`Cc1ccc(/C(O)=C2\C(=O)C(=O)N(CC(C)O)C2c2cccc(F)c2)cc1` (stereo not drawn) gave HP1b chromo inh 26.6%, BAZ2B block 8.0%, ALOX12 inh 17.8µM*, G9a block 28.8%[59 µM], PLK1 PBD block -4.4% and JMJD2A Tudor inconclusive.
CN(C)c1ccc(S(=O)(=O)NCC(=O)OCC(=O)Nc2cccc(Cl)c2)cc1[N+](=O)[O-] was read as HP1b chromo inh -21.0%, BAZ2B block inconclusive, ALOX12 inh -18.0%, G9a block 56.2µM*, PLK1 PBD block -7.4% and JMJD2A Tudor inconclusive.
O=C1SC(Nc2ccc(Cl)cc2)C(=O)N1Cc1ccccc1 (stereo not drawn) was read as HP1b chromo inh 75.1%, BAZ2B block 15.0%, ALOX12 inh inconclusive, G9a block -43.0%[59 µM] and JMJD2A Tudor 7.8%.
For CSCCC(NC(=O)c1cccc(C)c1)C(=O)Nc1sccc1C(N)=O (stereo not drawn) the results were HP1b chromo inh 16.6%, BAZ2B block -30.3%, ALOX12 inh -16.3%, G9a block 50.1µM*, PLK1 PBD block -9.9% and JMJD2A Tudor -16.8%.
Screening CN(Cc1ccc2nonc2c1)C(=O)COc1ccc(Cl)cc1Cl returned ALOX12 inh 8.2%.
`O=C(COc1ncnc2ccccc12)Nc1ccc2ccccc2c1` gave ALOX12 inh -16.8%.
For Cc1ncc([N+](=O)[O-])n1CCOC(=O)NC(NCc1ccccc1)C(Cl)(Cl)Cl (stereo not drawn) the results were HP1b chromo inh 26.7%, BAZ2B block -1.0%, ALOX12 inh 7.6%, PLK1 PBD block -3.9% and JMJD2A Tudor -16.2%.
Screening O=C(NCCNC1CCC(c2ccccc2)CC1)c1cccs1 (stereo not drawn) returned HP1b chromo inh inconclusive, BAZ2B block 50.1µM*, ALOX12 inh inconclusive, G9a block 28.2µM*, PLK1 PBD block -7.8% and JMJD2A Tudor 2.24µM*.
For S=c1[nH]c2ccc(Cc3ccc4[nH]c(=S)[nH]c4c3)cc2[nH]1 the results were HP1b chromo inh -10.9%, BAZ2B block -20.4%, ALOX12 inh 44.7µM*, G9a block 0.282µM*, PLK1 PBD block 21.2µM* and JMJD2A Tudor -16.4%.
OC(C#Cc1ccccn1)c1cccs1 (stereo not drawn) was read as HP1b chromo inh inconclusive, BAZ2B block 7.08µM*, ALOX12 inh 457.7%, G9a block -113.8%[12.7 µM], PLK1 PBD block 29.9µM* and JMJD2A Tudor 44.7µM*.
